Source: PubChem (National Center for Advancing Translational Sciences (NCATS))
Most compounds without a hit are left out; they make up all but 9.4% or so of the library.
FLuc modulator = inhibits or activates purified firefly luciferase, miR-21 counter-screen; purified FLuc, Km substrates, luminescence inhibition; Potency, µM (doses to about 57.5 µM), for inactives: top-dose activity change, negative = inhibition, usual class: inhibitors; actives 6.9% (n = 360,000);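 further: plate controls were vehicle for no effect and reference inhibitor for full effect; nearly all actives have a fitted effect of over 55% in size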
Target sequence (P08659 whole entry, looked up): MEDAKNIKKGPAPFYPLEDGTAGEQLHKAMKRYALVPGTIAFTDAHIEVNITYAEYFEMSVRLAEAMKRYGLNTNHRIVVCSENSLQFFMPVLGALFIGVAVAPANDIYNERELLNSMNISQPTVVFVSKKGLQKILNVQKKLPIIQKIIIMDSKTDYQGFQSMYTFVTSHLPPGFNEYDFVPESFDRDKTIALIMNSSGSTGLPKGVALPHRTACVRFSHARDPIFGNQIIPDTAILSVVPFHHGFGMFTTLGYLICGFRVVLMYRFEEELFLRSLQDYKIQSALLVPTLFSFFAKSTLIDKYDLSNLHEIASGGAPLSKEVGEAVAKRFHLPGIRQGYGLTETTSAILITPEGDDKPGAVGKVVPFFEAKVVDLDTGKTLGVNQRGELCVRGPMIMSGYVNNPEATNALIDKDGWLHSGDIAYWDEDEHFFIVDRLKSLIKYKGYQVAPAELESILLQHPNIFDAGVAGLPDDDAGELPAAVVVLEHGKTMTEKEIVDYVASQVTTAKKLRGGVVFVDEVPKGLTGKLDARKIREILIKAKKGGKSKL
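Purified P. pyralis luciferase, 10 nM final, with Km-level 10 uM D-luciferin and 10 uM ATP in 50 mM Tris acetate pH 7.5, 10 mM Mg acetate, 0.01% Tween-20, 0.05% BSA; 6-point qHTS titration about 60 µM downward; luminescence read.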
NPC1 promoter act = NPC1 promoter activation. Huh7 NPC1 promoter luciferase reporter, 24 h. AID 485313. Potency, µM (top dose mostly 9.22 µM), without a hit: at the top dose activation, usual class: activators. actives 2.4% (n = 320,000); further: % of control where 0% means no effect; nearly all actives have a fitted effect of over 60% in size
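Quantitative HTS used a cell-based reporter: Huh7 cells stably bearing the NPC1 promoter upstream of luciferase were treated with compounds for 24 h, and promoter activation was read as luminescence.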
ELG1 genotox = genotoxicity induction in ELG1-luciferase HEK293T cells. Potency, µM (doses to about 46 µM), for the others: at the highest dose activity change, positive = activation, most hits filed as activators. HEK293T ELG1-luciferase reporter, luminescence, 16 h. actives 1.3% (n = 330,000). AID 504466; further: % of control where 0% means no effect; nearly all actives have a fitted effect of over 60% in size
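ELG1-luciferase HEK293T cells, 2,000/well; compound pinned in; 16 hr, 37 °C, 5% CO2; ONE-Glo, 30 min RT; luminescence on CCD imager.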
ELG1 DNA repair = blocks ELG1-dependent DNA repair in HEK293T cells; HEK293T ELG1-luciferase reporter, luminescence, 16 h; DNA damage induced by 5-fluorouridine; Potency, µM (highest dose often 46.1 µM), for the others: top-dose activity change, negative = inhibition, actives largely listed as inhibitors; actives 2.3% (n = 330,000); further: on the % scale 0 is the no-effect control and ±100 the full control effect; nearly all actives have a fitted effect of over 55% in size
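Step one: seed 2,000 cells per well. Step two: pin-transfer compound or DMSO alongside 5-fluorouridine. Step three: incubate 16 hr, 37 °C, 5% CO2. Step four: add ONE-Glo, wait 30 min, read luminescence.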
Rab9 prom act = activates the Rab9 promoter | Huh7 Rab9 promoter-luciferase reporter, luminescence, 24 h | Potency, µM (highest dose often 9.22 µM), for the others: at the top dose activation, negative = inhibition, actives largely listed as activators | actives 2.8% (n = 320,000); further: % of control where 0% means no effect; nearly all actives have a fitted effect of over 60% in size
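Steps: seed 1500 Huh7 Rab9-luc cells per well, rest 2 h at 37 °C; add compound in DMSO; incubate 24 h; add luciferase reagent, 10 min ambient; read luminescence.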
SMN2 splice enh = increases expression of the SMN2 splice variant; HEK293 SMN2-luciferase splicing reporter, luminescence, 30-36 h; Potency, µM (doses to about 46.1 µM), without a hit: top-dose activity change, positive = activation, hits mostly activators; actives 2.8% (n = 210,000); further: % of control where 0% means no effect; nearly all actives have a fitted effect of over 55% in size
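HEK293 cells carry an SMN2 […]–luciferase reporter in which exon 7 inclusion puts luciferase in frame. Cells were plated 10-12 h before compound addition, then incubated 30-36 h at 37C. ONE-Glo luminescence was read; sodium butyrate at 4.5 mM final served as control.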
* marks the source's active call; other numbers are inactive results; u = inconclusive; x = not tested or not shown; [ ] = another dose, or the depositor's remark. The call rests on the fitted dose curve; in most records, active means well fitted curve in the direction sought with a large enough effect; inconclusive means small, poorly fitted or top-dose-only effect, or another doubt; inactive means no such curve, though single readings can be large; an effect the other way counts as inactive or inconclusive. Potency means the concentration at half of the fitted maximal effect.

SMILES	FLuc modulator	NPC1 promoter act	ELG1 genotox	ELG1 DNA repair	Rab9 prom act	SMN2 splice enh
CCn1ccc2cc(S(=O)(=O)N3CCC(C(=O)NCCOC)CC3)ccc21	4%	x	x	x	x	x
O=C(NCc1cc([N+](=O)[O-])ccc1O)c1cccnc1Sc1ccccc1Cl	15µM*	-5%	-8%	-1%	-5%	x
CCC(=O)c1ccc2c(c1)OCCO2	-18%	-2%	6%	26%	-2%	x
CCN1CCN(c2cc(C)c3cc(NC(=O)CCC(=O)N4CCN(c5ccccc5OC)CC4)ccc3n2)CC1	15µM*	14%	2%	u	5%	x
COC(=O)c1ccccc1NC(=O)c1ccc(-c2ccccc2F)o1	3%	3.2µM*	u	u	u	5µM*
CCOc1cccc(C(=O)Nc2ccc3ccccc3c2)c1	0.48µM*	2.2µM*	0.46µM*	u	0.56µM*	x
Cc1ccc(-n2c(SCC(=O)N/N=C/c3c(C)nn(-c4ccccc4)c3C)nc3ccccc3c2=O)cc1	2%	-4%	-3%	23µM*	-5%	9%
COc1cc(/C=N/Nc2nc(N3CCCCC3)nc(N3CCCCC3)n2)ccc1OC(=O)c1ccco1	1%	-2%	0%	6%	0%	0%
Cc1ccc2nc(-c3ccc(N4C(=NC(=O)CCC(=O)O)SC5CS(=O)(=O)CC54)cc3)sc2c1 (stereo not drawn)	11µM*	u	u	u	4.5µM*	x
COc1ccc(/C=C2\SC(=O)N(CCNC(=O)C3CC4C=CC3C4)C2=O)cc1 (stereo not drawn)	6.7µM*	2.8µM*	u	u	0.71µM*	25µM*
CCOc1ccccc1/C=N/NC(=O)c1cc(C(C)C)[nH]n1	u	3%	4%	21%	0%	x
Cc1ccccc1C(=O)Nc1ccc(Br)cn1	11µM*	u	9.2µM*	u	3.5µM*	x
Cc1ccc(CN2C(=NC(=O)CCC(=O)O)SC3CS(=O)(=O)CC32)cc1 (stereo not drawn)	1%	-2%	3%	18%	-1%	x
CCOc1cc(/C=N/Nc2ccccc2Cl)ccc1OCC(=O)O	21µM*	12%	u	u	0%	0%
CCCNC(=O)OCCC12CC3CC(CC(C3)C1)C2	12µM*	16%	u	u	17%	7%
CC(=O)NS(=O)(=O)c1ccc(NC(=O)c2cc(-c3cccs3)nc3ccccc23)cc1	u	0%	0%	7%	0%	0%
Cc1c(C(=O)NC(=S)Nc2ccc(NC(=O)c3cccs3)cc2)oc2ccccc12	u	-12%	-2%	1%	-14%	-18%
CCOC(=O)C1CCN(C(=O)/C=C/c2ccccc2)CC1	24µM*	1.4µM*	14%	u	1.1µM*	11µM*
CCCCNc1nc(Oc2ccc(OCC(N)=O)nn2)nc(N2CCOCC2)n1	-1%	x	x	x	x	-16%
C/C(=N\NC(=O)C1=NNC(=O)C1C)c1cccs1 (stereo not drawn)	u	u	u	u	4µM*	u
Oc1ccccc1-c1nnc(-c2ccc(C(F)(F)F)cc2)o1	u	7%	u	u	6%	4%
CCOC(=O)c1cnc2cc3c(cn2c1=O)CCCC3	24µM*	u	28%	u	3.2µM*	16%
Fc1ccc(CSc2ccc(-c3cccs3)nn2)cc1	u	u	u	u	u	5µM*
CC(NC(=O)c1ccco1)c1nc(-c2ccc(C(C)(C)C)cc2)no1 (stereo not drawn)	17µM*	8%	-1%	6%	0%	x
O=C(Nc1c2c(nn1-c1ccc(Cl)cc1)CS(=O)(=O)C2)c1cccc(Cl)c1	-16%	x	x	x	x	x
SMILES	FLuc modulator	NPC1 promoter act	ELG1 genotox	ELG1 DNA repair	Rab9 prom act	SMN2 splice enh
COc1cccc(NC(=O)c2cc3ccccc3oc2=O)c1	0.24µM*	1.4µM*	0.92µM*	u	2.5µM*	x
Fc1ccc(-c2nnn(Cc3ccc(F)cc3Cl)n2)cc1	u	22%	13%	u	21%	x
O=C1OC(c2ccccc2)=C/C1=C/c1cccs1	0.67µM*	3%	2%	7%	3%	7%
CCN(CC)CC(=O)Nc1ccc(C)cc1Br	u	2%	u	u	0%	x
CCOC(=O)/C(=C/c1c(C)n(C)c2ccc([N+](=O)[O-])cc12)C(C)=O	-4%	7%	-1%	13µM*	-6%	-10%
COc1ccc(-n2cc(C(=O)c3ccccc3O)cn2)cc1	0.85µM*	u	2.3µM*	u	0.5µM*	u
Cc1c(Cl)cccc1NC(=O)CSc1ncccc1C(=O)Oc1ccccc1Cl	-11%	x	x	x	x	x
O=C(NCCS(=O)(=O)N1CCN(c2ccccc2F)CC1)C(c1ccccc1)c1ccccc1	1%	x	x	x	x	x
Cc1cc(N2CCC(C)CC2)nc2ccc(NC(=O)CCC(=O)N3CCN(c4ccccc4F)CC3)cc12	4.8µM*	x	x	x	x	-12%
CC(C)(C)OC(=O)N1CCC[C@H]1C(=O)O	2%	2%	-2%	u	-3%	x
CCOc1ccc(NC(=S)NC23CC4CC(CC(C4)C2)C3)cc1	-1%	-1%	2%	3%	0%	x
COc1ccc(/C=N/Nc2cc(C)nc3ccc(Br)cc23)cc1	21µM*	0%	-6%	u	-4%[1.84 µM]	x
Cc1ccc(-c2cn3c(=O)cc(C)[nH]c3n2)cc1	0.85µM*	1.6µM*	u	u	0.79µM*	10µM*
O=C(N/N=C/c1ccccc1F)c1cccc2ccccc12	-8%	u	6%	29%	u	x
CC(=O)Nc1ccc2nc(-c3ccco3)[nH]c2c1	17µM*	23%	16%	u	u	u
Nc1nonc1-c1noc(CCCN2C(=O)c3ccccc3C2=O)n1	24µM*	u	u	u	u	u
O=C(Nc1ccc(NC(=O)c2ccco2)cc1)c1ccco1	1%	7%	16%	0%	5%	x
CCn1c(Cn2nnc(-c3ccccc3)n2)nnc1SCC(=O)Nc1ccc(C(C)=O)cc1	19µM*	u	14%	u	24%	14%
COc1cccc(-c2cn3c(n2)sc2cc(C(=O)NCCc4ccc(OC)c(OC)c4)ccc23)c1	-7%	x	x	x	x	x
Cc1ccc(NC(=O)c2cc(S(=O)(=O)N3CCc4ccccc43)cn2C)c(Cl)c1	-8%	x	x	x	x	x
N#Cc1cc2cc3c(cc2nc1N1CCCCC1)OCCO3	4.3µM*	u	u	u	6.3µM*	13µM*
O=C(NCCc1c[nH]c2ccccc12)c1cc(Cl)c2c(c1)OCO2	24µM*	2.5µM*	u	u	1.4µM*	x
O=C(Oc1ccc(-c2csnn2)cc1)C1CC1	17µM*	-6%	0%	-1%	0%	x
